From PubChem
PfM18AAP inh: blocks P. falciparum M18 aspartyl aminopeptidase; recombinant PfM18AAP, H-Glu-NHMec fluorogenic cleavage; inhibition, % at 7.35 µM; 290,000 tested, 1.2% active; AID 1822;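 active = inhibition above the campaign mean inhibition over all tested compounds plus 3 SD, cut at about 28% in these data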
CendR NRP1 mod: modulators of CendR peptide binding to human neuropilin-1; AID 602438; FAM-RPARPAR peptide binding to NRP-1, fluorescence polarization; O14786; 360,000 tested, 0.85% active; inhibition, % at 25 µM;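 active = inhibition or corrected inhibition above about 18%, plus a signal ratio from 0.5 to 1.5, limit read from the data, passing the limit was not always enough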
Target sequence (O14786 whole entry, looked up): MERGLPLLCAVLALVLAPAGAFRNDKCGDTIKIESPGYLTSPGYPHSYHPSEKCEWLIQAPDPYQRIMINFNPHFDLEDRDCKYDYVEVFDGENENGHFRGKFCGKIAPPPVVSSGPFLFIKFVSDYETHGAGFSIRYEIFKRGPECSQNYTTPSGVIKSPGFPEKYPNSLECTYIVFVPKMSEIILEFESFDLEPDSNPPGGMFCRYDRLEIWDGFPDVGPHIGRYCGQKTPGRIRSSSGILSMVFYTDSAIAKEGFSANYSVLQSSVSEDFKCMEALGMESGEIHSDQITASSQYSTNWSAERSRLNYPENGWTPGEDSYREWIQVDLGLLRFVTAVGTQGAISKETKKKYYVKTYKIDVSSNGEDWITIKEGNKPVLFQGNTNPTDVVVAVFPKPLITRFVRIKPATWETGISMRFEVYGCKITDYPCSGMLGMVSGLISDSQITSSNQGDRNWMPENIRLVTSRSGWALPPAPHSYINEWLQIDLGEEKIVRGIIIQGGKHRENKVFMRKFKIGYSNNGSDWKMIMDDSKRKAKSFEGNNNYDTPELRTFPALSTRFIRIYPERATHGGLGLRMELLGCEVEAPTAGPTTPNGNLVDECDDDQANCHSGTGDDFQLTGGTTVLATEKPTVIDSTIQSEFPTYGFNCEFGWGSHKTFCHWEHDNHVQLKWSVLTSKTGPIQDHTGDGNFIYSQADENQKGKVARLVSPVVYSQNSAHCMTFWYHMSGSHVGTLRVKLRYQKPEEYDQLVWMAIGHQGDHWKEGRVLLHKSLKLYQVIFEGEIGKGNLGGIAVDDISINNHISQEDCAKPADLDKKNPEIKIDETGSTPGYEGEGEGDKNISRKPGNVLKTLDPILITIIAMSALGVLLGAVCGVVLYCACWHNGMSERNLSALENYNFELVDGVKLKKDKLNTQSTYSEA
APOBEC3G inh: inhibitors of human APOBEC3G DNA deaminase; recombinant A3G, ssDNA deamination FAM/TAMRA fluorescence; inhibition, % at 20 µM; 330,000 tested, 0.28% active;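 active = inhibition of at least 40% at 20 µM, with no more than 30% in the related APOBEC3A deaminase screen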
Yeast superoxide: caloric restriction mimetics inhibiting age-related superoxide in yeast | S. cerevisiae aged cells, superoxide DHE fluorescence; stronger effect = lower value | 330,000 tested, 0.18% active | superoxide response (% of plate mean), % at 10 µM | AID 2690;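 active = superoxide response under a set limit, about three screen SD below normal, cut at about 65% in these data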;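 note: yeast aged for seven days with compound at 30 °C before DHE staining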
ALR inh: blocks human ALR sulfhydryl oxidase activity; P55789; purified ALR, DTT oxidation, H2O2 HRP-luminol luminescence; inhibition, % (no concentration beside the values); 290,000 tested, 3.8% active; AID 485317;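 active = mean replicate inhibition above about 79%, with every replicate also reaching it, limit read from the data; inconclusive = only one of the two criteria met; inactive = mean below limit and not every replicate reaching it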
APOBEC3A inh: human APOBEC3A DNA deaminase inhibition | P31941 | recombinant A3A, FAM/TAMRA ssDNA deamination fluorescence | inhibition, % at 20 µM | 330,000 tested, 0.41% active;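 active = at least 40% inhibition at 20 µM here, with at most 30% in a related deaminase screen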
CR mimetic CP: confirmation of caloric restriction mimetics inhibiting yeast age-related superoxide. S. cerevisiae aging, superoxide DHE fluorescence; stronger effect = lower value. shares compounds with Yeast superoxide. 850 tested, 1% active. AID 434994. superoxide response (% of plate), % at 10 µM;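 active = superoxide signal below 65% of the plate average of sample wells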;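 note: cells aged with compound for 7 days at 30 degrees C before staining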
DHE fluor count: compound alters DHE oxidation or fluorescence in yeast | fluorescence response, % at 10 µM | shares compounds with Yeast superoxide | S. cerevisiae BY4741, flow cytometry; stronger effect = lower value | 850 tested, under 10 active;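 active = fluorescence response below 15%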;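 note: lower means stronger quenching of DHE signal or ROS scavenging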
Large screens that a line does not name were inactive (follow-up assays come after a bar, where shown). Sampled rows, rich in hits. Any-hit rate of the full collection: about 5.2%.

O=C(C[C@@H]1C/C=C/CC[C@H](Cc2ccc(F)cc2)C(=O)O[C@H](c2ccccc2)CNC1=O)NCCO	none (no result: PfM18AAP inh)
CC1CCN(S(=O)(=O)c2ccc(C(=O)Nc3nnc(-c4ccccn4)o3)cc2)CC1	none | CR mimetic CP inactive | DHE fluor count inactive
Cc1cc(C)c(NC(=O)CN2CCN(c3ccccn3)CC2)c(C)c1	none | CR mimetic CP inactive | DHE fluor count inactive
CC(C)(C)OC(=O)CNC(=O)c1[nH]cnc1C(=O)NCCCCCN	none (no result: PfM18AAP inh)
CCOc1ncccc1C(=O)N1CCN(c2cc(Cl)ccc2C)CC1	none | CR mimetic CP inactive | DHE fluor count inactive
O=C1C(=Cc2ccc(Br)o2)C(=O)c2ccccc21	none (no result: APOBEC3G inh, APOBEC3A inh)
Cc1ccc(/C=N/n2c(-c3ccccn3)n[nH]c2=S)o1	none (no result: ALR inh)
Cc1cccc(CN2C(=O)CCSc3ccc(Cl)cc32)c1	Yeast superoxide 65 | CR mimetic CP inactive | DHE fluor count inactive
CC1CC(C)CN(S(=O)(=O)c2ccc(C(=O)Nc3nnc(C4CC4)o3)cc2)C1 (stereo not given)	none | CR mimetic CP inactive | DHE fluor count inactive
CCNC(=O)N1c2ccc(OC)cc2C(C)=CC1(C)C	Yeast superoxide 61, ALR inh inconclusive | CR mimetic CP inactive | DHE fluor count inactive
CCOc1ccc2nc(SCC(=O)c3ccc(O)cc3O)sc2c1	Yeast superoxide 50 | CR mimetic CP inactive | DHE fluor count inactive
CC(NC(=O)c1ccccc1NC(=O)CN1CCN(c2ccccc2O)CC1)c1ccccc1 (stereo not given)	ALR inh inconclusive (no result: PfM18AAP inh)
CCOc1cc(C(=O)OCc2cccc(OC)c2OC)ccc1OCC(=O)N1CCOCC1	none (no result: PfM18AAP inh)
CCC(CC)NCc1ccc2c(c1)c1ccccc1n2CC	none | CR mimetic CP inactive | DHE fluor count inactive
Cn1c2ccccc2c2cc(C(=O)O)ccc21	none
CC(=O)Nc1cc2c(cc1NC(=O)Cn1nc(-c3ccccc3F)ccc1=O)OCCO2	Yeast superoxide 62 | CR mimetic CP inactive | DHE fluor count inactive
CC(C)CCn1c2ccccc2c2cc(CC(N)=O)ccc21	none (no result: ALR inh) | CR mimetic CP inactive | DHE fluor count inactive
O=C(O)Cn1c2ccccc2c2ccccc21	none | CR mimetic CP inactive | DHE fluor count inactive
CN(NC1OC(=O)c2ccccc21)c1ccc(Cl)cc1[N+](=O)[O-] (stereo not given)	Yeast superoxide 55 | CR mimetic CP inactive | DHE fluor count inactive
CC(=O)Nc1ccc(Nc2nnc(-c3ccc(C)c(S(=O)(=O)NCC4CCCO4)c3)c3ccccc23)cc1 (stereo not given)	none | CR mimetic CP inactive | DHE fluor count inactive
O=C(NNC(=O)c1ccc(Cl)cc1Cl)Nc1ccccc1	Yeast superoxide 63 | CR mimetic CP inactive | DHE fluor count inactive
COc1ccc2c(C)cc(N3CCCCCC3)nc2c1	none
COc1ccc(C(=O)/C=C/c2ccccc2)c(O)c1	none
COc1ccc(-n2c(C)cc(C(=O)CN3CCC(C)CC3)c2C)cc1	Yeast superoxide 65 (no result: ALR inh) | CR mimetic CP inactive | DHE fluor count inactive
Cc1ccc(/C=N/NC(=O)Cn2cnc3ccccc32)cc1	none
O=C(N/N=C/c1coc2ccccc2c1=O)c1cccc([N+](=O)[O-])c1	none (no result: APOBEC3G inh, APOBEC3A inh)
CCOc1cccc(-c2nnc(SCC(=O)Nc3ccc(OC)c(OC)c3)n2N)c1	none | CR mimetic CP inactive | DHE fluor count inactive
CCN(CC)S(=O)(=O)c1ccc(C(=O)Nc2ccc(Cc3ccncc3)cc2)cc1	none (no result: ALR inh)
CSc1ncc(Cl)c(C(=O)Nc2c(C)cccc2C)n1	none | CR mimetic CP inactive | DHE fluor count inactive
COc1cccc(NC(=O)CCS(=O)(=O)c2ccc(Br)cc2)c1	Yeast superoxide 50 | CR mimetic CP inactive | DHE fluor count inactive
Cc1ccc(CNC(=O)Cn2ccc(NC(=O)OCc3ccccc3)nc2=O)o1	none (no result: PfM18AAP inh)
OCCCNc1ncnc2c1cnn2-c1ccc(Cl)cc1	none | CR mimetic CP inactive | DHE fluor count inactive
CCOC(=O)CSc1nnc(-c2cc(OC)c(OC)c(OC)c2)o1	none | CR mimetic CP inactive | DHE fluor count inactive
CC(C)Cc1nnc(NC(=O)CCC(=O)Nc2ccc(F)cc2)s1	none
N#CCc1nn(-c2ccccc2)c2ncnc(N)c12	none | CR mimetic CP inactive | DHE fluor count inactive
O=c1c2ccc(Cl)cc2nc(-c2ccc([N+](=O)[O-])cc2)n1O	Yeast superoxide 54 | CR mimetic CP inactive | DHE fluor count inactive
CC(OC(=O)c1ccc2c(=O)n3c(nc2c1)CCC3)C(N)=O (stereo not given)	none
CCCn1c2ccccc2c2cc(C(=O)O)ccc21	none | CR mimetic CP inactive | DHE fluor count inactive
Cc1cccc(N2CCN(C(=O)CC(NC(=O)c3ccccc3)c3ccccc3)CC2C)c1 (stereo not given)	Yeast superoxide 53.8 (no result: ALR inh) | CR mimetic CP inactive | DHE fluor count inactive
O=C(CCn1cnc2ccccc21)N/N=C/c1ccc(O)cc1	Yeast superoxide 65, ALR inh 99 | CR mimetic CP inactive | DHE fluor count inactive
COc1ccc(N2CCN(C3CCCN(C(=O)CN4CCCCC4=O)C3)CC2)cc1 (stereo not given)	none
COC(=O)C1Sc2[nH]c(=O)sc2C2c3ccccc3OC(=O)C12 (stereo not given)	ALR inh inconclusive
O=C(O)c1cc(=O)[nH]c2ccc(S(=O)(=O)Nc3ccc(F)cc3)cc12	Yeast superoxide 57 | CR mimetic CP inactive | DHE fluor count inactive
Cc1ccc(-c2nc(N)n(S(C)(=O)=O)n2)cc1	Yeast superoxide 65 | CR mimetic CP inactive | DHE fluor count inactive
COc1ccc(NS(=O)(=O)c2cccc(C(=O)NN=Cc3ccc(O)c(OC)c3)c2)cc1	none (no result: PfM18AAP inh)
CCOC(=O)CSc1nnc(N)s1	none
CCC(CO)Oc1cc(NCc2cccc(F)c2)c2ncn(C(C)C)c2c1 (stereo not given)	none (no result: PfM18AAP inh)
CC(C)c1ccc(NC(=O)Cn2c(=O)oc3ccccc32)cc1	Yeast superoxide 65 | CR mimetic CP inactive | DHE fluor count inactive
CCOc1ccccc1NC(=S)NCc1ccccc1	none
N#Cc1ccc(Cl)cc1NC(=O)CNCc1cccs1	Yeast superoxide 63 (no result: ALR inh) | CR mimetic CP inactive | DHE fluor count inactive
CCOC(=O)COc1ccc(/C=C2/SC(=Nc3ccccc3)N(Cc3cccnc3)C2=O)cc1OC	none
CNS(=O)(=O)c1cc(-c2nnc(Nc3ccc(NC(C)=O)cc3)c3ccccc23)ccc1C	Yeast superoxide 51 | CR mimetic CP inactive | DHE fluor count inactive
O=C(c1ccc(-c2cccc(C(F)(F)F)c2)o1)N1CCN(c2ccccc2O)CC1	none
COc1ccc(/C=C/C(=O)N/C(=C\c2ccco2)C(=O)NCCc2nc3ccccc3[nH]2)cc1	none (no result: ALR inh)
CN(c1ccccc1)S(=O)(=O)c1ccc(C(=O)Nc2nnc(C3CC3)o2)cc1	none | CR mimetic CP inactive | DHE fluor count inactive
CNC(=S)N1N=C(c2cccs2)CC1c1ccc(F)cc1 (stereo not given)	Yeast superoxide 65 | CR mimetic CP inactive | DHE fluor count inactive
O=C1c2ccc(-c3ccc(F)cc3OCc3ccccc3)cc2S(=O)(=O)c2cccc(C(=O)N3CCN(c4ncc(Cl)cc4Cl)CC3)c21	none (no result: PfM18AAP inh)
CSCCC(NC(=O)c1ccccc1Br)C(=O)NCc1ccc(F)cc1 (stereo not given)	Yeast superoxide 23 | CR mimetic CP inactive | DHE fluor count inactive
